# Measurements as given in the supplement of paper PMC4466140.
# Target: ScBbc1
# Assay: SPOT peptide array binding signal intensity (averaged, normalized) (arbitrary units (background-subtracted, floor 0; scale differs between SH3 domains)); higher = stronger binding of the SH3 domain to the peptide
# Procedure, shortened: (§1)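 The binding signal is the normalized, background-subtracted spot intensity averaged over replicates; its arbitrary units differ between domains. It was obtained by incubating 10 μg/ml GST-fused SH3 domains from four yeast species overnight at 4°C in TBS-based blocking buffer on cellulose membranes with synthetic 15-mer peptides, cysteines replaced by serines, then detecting with anti-GST antibody, HRP anti-mouse secondary and luminol.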
row,Binder,SPOT peptide array binding signal intensity
1,KKEKKPPKIPKKVYT,1

# Target: ScBem1-D1
# Assay: as above
# Procedure, shortened: as §1
row,Binder,SPOT peptide array binding signal intensity
1,KKEKKPPKIPKKVYT,16

# Target: ScBzz1-D1
# Assay: as above
# Procedure, shortened: as §1
row,Binder,SPOT peptide array binding signal intensity
1,KKEKKPPKIPKKVYT,98

# Target: ScBzz1-D2
# Assay: as above
# Procedure, shortened: as §1
row,Binder,SPOT peptide array binding signal intensity
1,KKEKKPPKIPKKVYT,9.5

# Target: ScCyk3
# Assay: as above
# Procedure, shortened: as §1
row,Binder,SPOT peptide array binding signal intensity
1,KKEKKPPKIPKKVYT,≤ 0

# Target: ScFus1
# Assay: as above
# Procedure, shortened: as §1
row,Binder,SPOT peptide array binding signal intensity
1,KKEKKPPKIPKKVYT,≤ 0

# Target: ScHof1
# Assay: as above
# Procedure, shortened: as §1
row,Binder,SPOT peptide array binding signal intensity
1,KKEKKPPKIPKKVYT,1.5

# Target: ScHse1
# Assay: as above
# Procedure, shortened: as §1
row,Binder,SPOT peptide array binding signal intensity
1,KKEKKPPKIPKKVYT,91

# Target: ScLsb1
# Assay: as above
# Procedure, shortened: as §1
row,Binder,SPOT peptide array binding signal intensity
1,KKEKKPPKIPKKVYT,4.75

# Target: ScLsb2
# Assay: as above
# Procedure, shortened: as §1
row,Binder,SPOT peptide array binding signal intensity
1,KKEKKPPKIPKKVYT,2

# Target: ScLsb3
# Assay: as above
# Procedure, shortened: as §1
row,Binder,SPOT peptide array binding signal intensity
1,KKEKKPPKIPKKVYT,256

# Target: ScLsb4
# Assay: as above
# Procedure, shortened: as §1
row,Binder,SPOT peptide array binding signal intensity
1,KKEKKPPKIPKKVYT,≤ 0

# Target: ScMyo3
# Assay: as above
# Procedure, shortened: as §1
row,Binder,SPOT peptide array binding signal intensity
1,KKEKKPPKIPKKVYT,≤ 0

# Target: ScMyo5
# Assay: as above
# Procedure, shortened: as §1
row,Binder,SPOT peptide array binding signal intensity
1,KKEKKPPKIPKKVYT,4.25

# Target: ScNbp2
# Assay: as above
# Procedure, shortened: as §1
row,Binder,SPOT peptide array binding signal intensity
1,KKEKKPPKIPKKVYT,2

# Target: ScPex13
# Assay: as above
# Procedure, shortened: as §1
row,Binder,SPOT peptide array binding signal intensity
1,KKEKKPPKIPKKVYT,11

# Target: ScRvs167
# Assay: as above
# Procedure, shortened: as §1
row,Binder,SPOT peptide array binding signal intensity
1,KKEKKPPKIPKKVYT,2

# Target: ScSho1
# Assay: as above
# Procedure, shortened: as §1
row,Binder,SPOT peptide array binding signal intensity
1,KKEKKPPKIPKKVYT,109

# Target: ScSla1-D1-D2
# Assay: as above
# Procedure, shortened: as §1
row,Binder,SPOT peptide array binding signal intensity
1,KKEKKPPKIPKKVYT,10

# Target: ScSla1-D3
# Assay: as above
# Procedure, shortened: as §1
row,Binder,SPOT peptide array binding signal intensity
1,KKEKKPPKIPKKVYT,14.5

# Target: SpAbp1-D1
# Assay: as above
# Procedure, shortened: as §1
row,Binder,SPOT peptide array binding signal intensity
1,KKEKKPPKIPKKVYT,396

# Target: SpBbc1
# Assay: as above
# Procedure, shortened: as §1
row,Binder,SPOT peptide array binding signal intensity
1,KKEKKPPKIPKKVYT,3.5

# Target: SpBzz1-D1
# Assay: as above
# Procedure, shortened: as §1
row,Binder,SPOT peptide array binding signal intensity
1,KKEKKPPKIPKKVYT,158

# Target: SpBzz1-D2
# Assay: as above
# Procedure, shortened: as §1
row,Binder,SPOT peptide array binding signal intensity
1,KKEKKPPKIPKKVYT,0.75

# Target: SpCyk3
# Assay: as above
# Procedure, shortened: as §1
row,Binder,SPOT peptide array binding signal intensity
1,KKEKKPPKIPKKVYT,≤ 0

# Target: SpHof1
# Assay: as above
# Procedure, shortened: as §1
row,Binder,SPOT peptide array binding signal intensity
1,KKEKKPPKIPKKVYT,1.75

# Target: SpHof1-2
# Assay: as above
# Procedure, shortened: as §1
row,Binder,SPOT peptide array binding signal intensity
1,KKEKKPPKIPKKVYT,1

# Target: SpHof1-3
# Assay: as above
# Procedure, shortened: as §1
row,Binder,SPOT peptide array binding signal intensity
1,KKEKKPPKIPKKVYT,6.25

# Target: SpHse1
# Assay: as above
# Procedure, shortened: as §1
row,Binder,SPOT peptide array binding signal intensity
1,KKEKKPPKIPKKVYT,1.5

# Target: SpLsb1
# Assay: as above
# Procedure, shortened: as §1
row,Binder,SPOT peptide array binding signal intensity
1,KKEKKPPKIPKKVYT,55

# Target: SpLsb4
# Assay: as above
# Procedure, shortened: as §1
row,Binder,SPOT peptide array binding signal intensity
1,KKEKKPPKIPKKVYT,≤ 0

# Target: SpMyo1
# Assay: as above
# Procedure, shortened: as §1
row,Binder,SPOT peptide array binding signal intensity
1,KKEKKPPKIPKKVYT,3.25

# Target: SpNbp2
# Assay: as above
# Procedure, shortened: as §1
row,Binder,SPOT peptide array binding signal intensity
1,KKEKKPPKIPKKVYT,≤ 0

# Target: SpPex13
# Assay: as above
# Procedure, shortened: as §1
row,Binder,SPOT peptide array binding signal intensity
1,KKEKKPPKIPKKVYT,≤ 0

# Target: SpRvs167
# Assay: as above
# Procedure, shortened: as §1
row,Binder,SPOT peptide array binding signal intensity
1,KKEKKPPKIPKKVYT,8.33

# Target: SpSla1-D1-D2
# Assay: as above
# Procedure, shortened: as §1
row,Binder,SPOT peptide array binding signal intensity
1,KKEKKPPKIPKKVYT,4

# Target: SpSla1-D3
# Assay: as above
# Procedure, shortened: as §1
row,Binder,SPOT peptide array binding signal intensity
1,KKEKKPPKIPKKVYT,3.5
